This note sets out measurements from PubChem BioAssay (NCI).

This assay in a line: NCI Yeast Anticancer Drug Screen. Data for the wt1 strain (AID 149).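 Note: 0% = growth of vehicle-treated wt1 cultures.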 Particulars: S. cerevisiae wt1 strain (SPY 50644) growth inhibition, hits give high values. Here is the method:
Growth inhibition of yeast strains with defined genetic alterations is measured as a screen for potential anti-cancer activity. Selected strains with alterations in DNA damage repair or cell cycle control were exposed to compounds and growth inhibition was measured relative to vehicle treated controls. The strain used in this assay is wt1

Each structure is given as a SMILES string. Compounds without any hit were thinned out: in the full panel of roughly 79,000, 15% have a hit. Unmarked numbers belong to inactive results. Calls of active or inactive are those of the source. Cut-off read from the data, not from the text of the source: active = growth inhibition above about 70%; inactive = the rest.

On to `Cc1ccc(Nc2n[nH]c(=S)s2)cc1`, for which the growth inhibition by setting is: (at 1.2 µM) -21%; (at 3.7 µM) -12%; (at 11.0 µM) -19%; (at 33.0 µM) 35%; (at 100.0 µM) 92% (active).
For `OCCNCCOc1ccc(/C(=C(/Cl)c2ccccc2)c2ccccc2)cc1`, the growth inhibition (at 1.2 µM) was -25%; the growth inhibition (at 3.7 µM) was -26%; the growth inhibition (at 11.0 µM) is -3%; the growth inhibition (at 33.0 µM) was 98% (active); the growth inhibition (at 100.0 µM) was 97% (active).
Turning to `Cc1nc2c(ncn2CCO)c(=O)[nH]1`, the growth inhibition is -36% (at 1.2 µM); -22% (at 3.7 µM); -38% (at 11.0 µM); -42% (at 33.0 µM); -41% (at 100.0 µM).
As to `CCOC(=O)C1=C(C)NC(C)=C(C(=O)OCC)C1c1ccccc1Cl`, the growth inhibition (at 1.2 µM) is -8%; the growth inhibition (at 3.7 µM) is 3%; the growth inhibition (at 11.0 µM) was -6%; the growth inhibition (at 33.0 µM) is 40%; the growth inhibition (at 100.0 µM) is 95% (active).
On to `CO[C@@]12[C@H](COC(N)=O)C3=C(C(=O)C(C)=C(N)C3=O)N1C[C@@H]1N[C@@H]12`, for which the growth inhibition was 1% (at 1.2 µM); 2% (at 3.7 µM); 9% (at 11.0 µM); 30% (at 33.0 µM); 62% (at 100.0 µM).
Take `O=C(CCc1ccccc1)ON1C(=S)C(c2ccccc2)(c2ccccc2)N=C1Sc1ccccc1`: the growth inhibition reads like this: (at 1.2 µM) 6%; (at 3.7 µM) 6%; (at 11.0 µM) 13%; (at 33.0 µM) 14%; (at 100.0 µM) 17%.
In the case of `COc1ccc(/C=C2\SC(=S)N(C=C3C(=O)NC(=S)NC3=O)C2=O)cc1OC`, the growth inhibition reads like this: (at 1.2 µM) 4%; (at 3.7 µM) 6%; (at 11.0 µM) 25%; (at 33.0 µM) 79% (active); (at 100.0 µM) 94% (active).
Turning to `Clc1c(Cl)c(Cl)c2n[nH]nc2c1Cl`, the growth inhibition by setting is: (at 1.2 µM) -23%; (at 3.7 µM) -16%; (at 11.0 µM) -9%; (at 33.0 µM) 14%; (at 100.0 µM) 87% (active).
